Compounds with a hit are over-represented: about 17% of the library has one in this group of screens.
ClpP mod – qHTS Assay for Activators of ClpP; ATP-dependent Clp protease proteolytic subunit (Bacillus subtilis (strain 168)), P80244; purified B. subtilis ClpP, FRET peptide cleavage, 20 min; Potency, µM (top dose mostly 57.5 µM), inactives show at the highest dose activity change, negative = active; 340,000 tested, 1.9% active; AID 651965, 2013; active = well fitted falling curve with a large enough effect; inconclusive = small, poorly fitted or top-dose-only effect; inactive = no such curve, though single readings can be large or run the other way; note: the source files actives as falling curves though it sought activators and does not explain the sign; nearly all actives have a fitted effect of over 65% in size
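Purified B. subtilis ClpP, 10 microg/mL final in Tris/HCl pH8 with KCl, BSA, glycerol and Tween-20, cleaved an Abz/nitrotyrosine-quenched decapeptide. Fluorescence (ex 320, em 430) was read at 0 and 20 min at room temperature. Delta was normalized to 5.8 microM ADEP and DMSO/no-enzyme controls.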
TDP1 inh – blocks human tyrosyl-DNA phosphodiesterase 1. Potency, µM (top dose mostly 130 µM), for the others: top-dose activity change, negative = inhibition, actives largely listed as inhibitors. 350,000 tested, 0.28% active. recombinant TDP1, AlphaScreen DNA substrate cleavage; note: % is set by controls: 0 for no effect and ±100 for the full control effect; nearly all actives have a fitted effect of over 40% in size
Target sequence (Q9NUW8 whole entry, looked up): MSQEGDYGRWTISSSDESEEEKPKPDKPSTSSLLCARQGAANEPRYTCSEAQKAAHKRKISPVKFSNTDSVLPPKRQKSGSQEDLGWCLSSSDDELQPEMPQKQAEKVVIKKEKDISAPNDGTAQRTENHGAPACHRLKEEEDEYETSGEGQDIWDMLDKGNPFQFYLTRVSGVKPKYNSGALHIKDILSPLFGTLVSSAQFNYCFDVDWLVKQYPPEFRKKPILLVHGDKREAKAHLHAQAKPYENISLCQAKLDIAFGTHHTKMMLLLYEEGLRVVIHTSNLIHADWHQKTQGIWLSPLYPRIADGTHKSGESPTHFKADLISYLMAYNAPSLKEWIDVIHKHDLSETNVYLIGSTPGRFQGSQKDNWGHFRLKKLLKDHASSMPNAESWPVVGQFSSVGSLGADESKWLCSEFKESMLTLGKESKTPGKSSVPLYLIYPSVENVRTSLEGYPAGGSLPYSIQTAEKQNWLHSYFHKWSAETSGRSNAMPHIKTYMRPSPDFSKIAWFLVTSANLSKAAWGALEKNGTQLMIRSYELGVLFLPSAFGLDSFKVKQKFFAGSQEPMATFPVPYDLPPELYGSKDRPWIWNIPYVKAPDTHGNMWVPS
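Recombinant human Tdp1 (E. coli-expressed, 1 nM final) preincubated with compounds 15 min at room temperature, then 5'-biotin/3'-phosphotyrosine-FITC DNA substrate (15 nM final) added for 5 min. AlphaScreen beads (10 ug/ml final) added 10 min; cleavage lowers signal.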
TDP1 cell CPT – growth inhibition of DT40 Tdp1-/-;hTDP1 cells with camptothecin (screen for TDP1 inhibitors); AID 686979; chicken DT40 Tdp1-/-;hTDP1 cells + 20 nM CPT, ATP luminescence, 48 h; Potency, µM (highest dose often 46.2 µM), for inactives: at the top dose activity change, negative = growth inhibition, usual class: inhibitors; 420,000 tested, 12% active; note: % is set by controls: 0 for no effect and ±100 for the full control effect; nearly all actives have a fitted effect of over 55% in size
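Chicken DT40 Tdp1-/- cells complemented with human TDP1, 400 cells/well, exposed to compounds plus 20 nM camptothecin for at least 48 h at 37 C; viability read as ATP content by CellTiter-Glo luminescence.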
DT40 TDP1 no CPT – qHTS for Inhibitors of human tyrosyl-DNA phosphodiesterase 1 (TDP1): qHTS in cells in absence of CPT. Potency, µM (titrated, usually from 46.2 µM), without a hit: top-dose activity change, negative = growth inhibition, most hits filed as inhibitors. DT40 Tdp1-/- hTDP1 cells, no CPT, ATP luminescence, 48 h. AID 686978, 2013. 420,000 tested, 15% active; note: % is set by controls: 0 for no effect and ±100 for the full control effect; nearly all actives have a fitted effect of over 55% in size
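Chicken DT40 Tdp1-/- cells stably complemented with human TDP1 were seeded at 400 cells/well with DMSO in place of 20 nM camptothecin. After compound pinning, cells grew at least 48 hr at 37 °C; viability read by CellTiter-Glo luminescence.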
The depositor's hits bear a star; ? = inconclusive; . = no result shown; ! = a repeat was not active; [ ] = dose if it differs, or a comment. Unless noted, calls come from the whole dose curve; as a rule, active = well fitted curve in the direction sought with a large enough effect; inconclusive = small, poorly fitted or top-dose-only effect, or another doubt; inactive = no such curve, though single readings can be large; an effect the other way counts as inactive or inconclusive. Potency is the fitted concentration of half-maximal effect.

SMILES | ClpP mod | TDP1 inh | TDP1 cell CPT | DT40 TDP1 no CPT
COc1cc(OC)c(NS(=O)(=O)c2cc3c(cc2C)NC(=O)CO3)cc1Cl | 1% | -1% | ? | ?
COc1ccc(NC(=O)CN2C(=O)c3cccnc3Sc3ccccc32)cc1OC | -11% | 7% | ? | 16µM*
COc1ccc(C(=O)c2ccc(OC)c(OC)c2OC)cc1 | 1% | . | 3.7µM* | 3.7µM*
O=C(Nc1cc(C(F)(F)F)ccc1N1CCCC1)C1CC(=O)N(Cc2ccccc2)C1 (centres undefined) | -2% | . | -9% | -17%
Cc1ccc(C(=O)OCC(=O)NCC2COc3ccccc3O2)cc1 (centres undefined) | 2% | 0% | -13% | -12%
O=C(CSc1ccc(Cl)cc1)Nc1ccc(-c2nc3ccccc3[nH]2)cc1 | 25µM* | -5% | 12µM* | 8.2µM*
Cc1cnc(SCc2ccccn2)nc1C1CCCN(C(=O)c2ccc3c(c2)OCO3)C1 (centres undefined) | . | . | 21µM* | ?
COc1ccc(S(=O)(=O)NC(=O)C2(C)CCN2C(=O)C(C)(C)c2ccccc2)cc1 (centres undefined) | -1% | . | 0% | -3%
O=C(Nc1cccnc1)c1ccc([N+](=O)[O-])s1 | -2% | -2% | 0.73µM* | 0.65µM*
CC(=O)Oc1cccc(N2C(=O)c3ccc(C(=O)O)cc3C2=O)c1 | 1% | -4% | -25% | -10%
CC[n+]1ccccc1/C=C1\Sc2ccc(C)cc2N1C | 1% | . | 0.46µM* | 0.33µM*
C[C@H](CO)N1C[C@H](C)[C@@H](CN(C)Cc2ccc(Cl)c(Cl)c2)Oc2c(NC(=O)CCC(F)(F)F)cccc2C1=O | -1% | 3% | 18µM* | 12µM*
CC(=O)Nc1c(C)nn(-c2ccccc2)c1N1CCC(C(=O)Nc2ccccc2F)CC1 | -4% | 8% | 14% | -13%
CCN(CC(=O)Nc1ccc(N2CCOCC2)cc1)C(=O)c1ccc(C(F)(F)F)cc1 | . | 0% | -9% | -14%
CCS(=O)(=O)N1CCC2(CC1)OCCN2S(=O)(=O)c1ccc(C)cc1 | -1% | 6% | -5% | -25%
O=c1c(-c2cccs2)nc2cnc(N3CCNCC3)nc2n1C1CC1 | . | . | ? | 21µM*
CCCCCCc1cc2cc(C(=O)NCc3ccccc3)c(=N)oc2cc1O | ? | -3% | ? | ?
CC(C)(C)C(=O)N1CCN(S(=O)(=O)c2ccc3c(c2)OCCCO3)CC1 | -1% | 3%[0.505 µM] | ? | 18µM*
c1ccc(-c2nc3ccccc3[nH]2)cc1 | 4% | . | ? | -18%
Cc1ccc(Cl)cc1S(=O)(=O)N1CCC(C(=O)NC2CCN(Cc3ccccc3)CC2)CC1 | . | 0% | ? | 15µM*
COc1ccc(CN(C)C(=S)Nc2ccc(Cl)cc2)cc1 | -4% | 0% | -17% | -10%
COc1cccc(C(C)(O)c2nc(-c3cccc(C(=O)O)c3)cs2)c1 (centres undefined) | 0% | . | -22% | 4%
CCOc1ccc(C(=O)NCC(=O)NCCSc2ccc(Br)cc2)cc1OCC | -12% | . | ? | ?
CC(=O)c1ccc(S(=O)(=O)Nc2ccc(-c3cn4c(C)csc4n3)cc2)cc1 | 0% | 3% | 3% | 0%
Nc1ccccc1-c1ccc([N+](=O)[O-])cc1 | . | . | 2% | -22%
SMILES | ClpP mod | TDP1 inh | TDP1 cell CPT | DT40 TDP1 no CPT
COCCCn1c(SCC(N)=O)nnc1-c1ccccc1 | 1% | 3% | -8% | -21%
COc1ccc(-c2ccc(C(=O)NCCc3ccccc3)c3occc23)c(C)c1 | 5% | . | 21µM* | 21µM*
CCOC(=O)c1c(C)[nH]c(C(=O)OCC(=O)N2c3ccccc3CC2C)c1C (centres undefined) | 4% | 7% | ? | 18µM*
COC1=C(Nc2ccccc2)C(=O)c2ccccc2C1=O | -10% | 0% | 12µM* | 12µM*
CCCCC[C@H](O)/C=C/[C@@H]1[C@@H](C/C=C\CCCC(=O)O)[C@@H](O)C[C@@H]1O | . | 10% | 31%[4.12 µM] | 6%[4.12 µM]
CCCN(CC(=O)NC(=O)NCc1ccccc1)CC(=O)Nc1ccc(F)c(F)c1F | -1% | . | ? | ?
CCOc1ccc(CCNC(=O)c2cc(-c3ccccc3)c(N3CCOCC3)s2)cc1OCC | ? | 7% | ? | 3.3µM*
CCOCCc1nn2c(=O)cc(COC(=O)c3ccccc3NC(=O)CC(C)C)nc2s1 | -21% | 1% | ? | ?
CCOC(=O)C(C)NC(=O)C(NC(=O)C1CCC(CC)CC1)C(C)C (centres undefined) | 0% | -5% | 15µM* | ?
Cn1cc(-c2csc(C(O)c3ccc(F)c(F)c3)n2)cn1 (centres undefined) | 0% | . | ? | ?
COCC(C)n1c(SCc2cc(=O)n3cc(C)ccc3n2)nc2ccccc2c1=O (centres undefined) | . | 5% | ? | 10µM*
Cc1ccc(C)n1Cc1ccc(C(=O)O)cc1 | -1% | 3.5µM* | -15% | -15%
Cc1cccc(CNC(=O)c2ccccc2N)c1 | 8.9µM* | 0% | -5% | -2%
Cc1nc(NC(=O)CN2CCCCC2)sc1C(=O)N(C)C | . | 6% | -10% | -8%
CC(=O)N1CCC[C@@]2(CCN(Cc3cc(C(F)(F)F)cc(C(F)(F)F)c3)C2)C1 | . | . | -14% | -28%
COc1ccc(OC)c(NC(=O)c2c3c(nc4ccccc24)CCC3)c1 | 0% | 6% | ? | -29%
Cc1nc(N2CCCCC2)sc1C(=O)c1cccc([N+](=O)[O-])c1 | . | 11% | ? | ?
COc1ccc2cc(C(=O)C3CCCN(Cc4cccc(C)n4)C3)ccc2c1 (centres undefined) | . | 6% | 2.6µM* | 8.2µM*
Cc1ccccc1OCC(=O)Nc1ccccc1N1CCCCC1 | 0% | 2% | ? | 21µM*
COc1cc(NC(=O)C2=CC(c3cccs3)=NS(=O)(=O)N2C)cc(OC)c1OC | -1% | . | ? | ?
Nc1c2c(nc3ccccc13)CCCC2 | ? | -15%[56.1 µM] | 17µM*! | 18µM*!
c1ccc(CCNc2ncnc3sccc23)nc1 | . | 5% | 6.5µM* | 7.3µM*
CCCn1c(=O)c2sccc2n2c(CCCC(=O)N3CCN(c4cccc(Cl)c4)CC3)nnc12 | ? | 0% | ? | 12µM*
COc1cc(F)ccc1CN1CCC(C(=O)Nc2ccc(Oc3ccccc3)nc2)CC1 | . | 4% | ? | 16µM*
COc1ccc(-c2cn(-c3ccc(C)cc3)c(S(=O)(=O)CC(=O)Nc3ccc(F)cc3)n2)cc1 | -2% | 9% | 16µM* | 21µM*
Cc1ccccc1N1C(=O)C(Oc2ccc(Cl)cc2)C1CNCCCOC(C)C (centres undefined) | 0% | -1% | ? | 26µM*
Cc1cc(NC(=O)COc2cccc([N+](=O)[O-])c2)no1 | -2% | 2% | 2% | 8%
COc1ccc(C(=O)Nc2nc3n(n2)C(c2ccccc2)C=C(c2ccccc2)N3)cc1 (centres undefined) | -15% | 9% | 18µM* | ?

Source: PubChem (National Center for Advancing Translational Sciences (NCATS))
